Results filed as inconclusive are left out. Where a call stands in place of a potency, no number is given. Unmarked numbers belong to inactive results. Active and inactive are the calls of the source. Calls come from the whole dose curve; as a rule, active = well fitted curve in the direction sought with a large enough effect; inconclusive = small, poorly fitted or top-dose-only effect, or another doubt; inactive = no such curve, though single readings can be large; an effect the other way counts as inactive or inconclusive.
Assays:
[1] = system: CRL-7250; experiment: Cytotoxic Profiling of Annotated Libraries Using Quantitative High-Throughput Screening (AID 1296008); details: Five cell lines viability, CellTiter-Glo ATP luminescence, 48-72 h; max response: active compounds read low; note: nearly all actives have a fitted effect of over 60% in size
Method in brief: (§1)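 Compounds were pin-transferred onto cells and incubated 48 or 72 hr at 37 degree Celsius, 95% humidity. CellTiter-Glo was added, plates sat 10 min at room temperature, then ATP-coupled luminescence was imaged as the viability read-out.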

[2] = system: HaCat; experiment: as above; details: Five cell lines viability, CellTiter-Glo ATP luminescence, 48-72 h; max response: active compounds read low
Method in brief: as §1

[3] = system: KB-3-1; experiment: as above; details: Five cell lines viability, CellTiter-Glo ATP luminescence, 48-72 h; max response: active compounds read low
Method in brief: as §1

[4] = system: NIH3T3; experiment: as above; details: Five cell lines viability, CellTiter-Glo ATP luminescence, 48-72 h; max response: active compounds read low
Method in brief: as §1

[5] = system: HACAT; experiment: qHTS assay to identify novel small-molecules to repurpose for Merkel cell carcinoma treatment (AID 1296009); details: MCC and control cell lines, CellTiter-Glo viability, 72 h; at 44.8 µM (top of the series) unless noted; note: nearly all actives have a fitted effect of over 60% in size
Method in brief: (§2)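 Cells exposed to NPC (8-point) and MIPE (11-point) compound dilutions for 72 hr at 37 degree celsius; viability read by CellTiter-Glo luminescence, normalized to no-cell and DMSO in-plate controls.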

[6] = system: NIH3T3; experiment: as above; details: MCC and control cell lines, CellTiter-Glo viability, 72 h; series mostly up to 44.8 µM
Method in brief: as §2

[7] = system: C33A; experiment: Primary qHTS to identify gynecologic anti-cancer compounds using libraries of approved drugs and bioactive compounds (AID 1345084); details: Gynecologic cancer cell panel viability, ATPlite luminescence, 48 h; series mostly up to 57.5 µM; note: nearly all actives have a fitted effect of over 55% in size; note: potency is the fitted concentration of half-maximal effect
Method in brief: (§3)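 Cell viability after 48 h drug treatment, ATPlite luminescence readout; five doses.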

[8] = system: CAOV3; experiment: as above; details: Gynecologic cancer cell panel viability, ATPlite luminescence, 48 h; series mostly up to 57.5 µM
Method in brief: as §3

[9] = system: CASKI; experiment: as above; details: Gynecologic cancer cell panel viability, ATPlite luminescence, 48 h; series mostly up to 57.5 µM
Method in brief: as §3

[10] = system: Es-2; experiment: as above; details: Gynecologic cancer cell panel viability, ATPlite luminescence, 48 h; series mostly up to 57.5 µM
Method in brief: as §3

[11] = system: HeLa; experiment: as above; details: Gynecologic cancer cell panel viability, ATPlite luminescence, 48 h; series mostly up to 57.5 µM
Method in brief: as §3

[12] = system: Hek293T; experiment: as above; details: Gynecologic cancer cell panel viability, ATPlite luminescence, 48 h, control line for the selectivity index; series mostly up to 57.5 µM
Method in brief: as §3

[13] = system: JEG-3; experiment: as above; details: Gynecologic cancer cell panel viability, ATPlite luminescence, 48 h; series mostly up to 57.5 µM
Method in brief: as §3

[14] = system: OV90; experiment: as above; details: Gynecologic cancer cell panel viability, ATPlite luminescence, 48 h; series mostly up to 57.5 µM
Method in brief: as §3

Compound	outcome [1]	outcome [2]	outcome [3]	outcome [4]	outcome [5]	Potency [6]	Potency [7]	Potency [8]	Potency [9]	Potency [10]	Potency [11]	Potency [12]	Potency [13]	Potency [14]	max response [3] [%]	max response [1] [%]
O=C([C@@H](Cc1cccc(C(F)(F)F)c1)NS(=O)(=O)c1cc(F)c2c(c1)CCNC2)N1CCCC1	inactive	inactive	inactive	inactive	inactive	inactive	inactive	inactive	inactive	inactive	inactive	inactive	inactive	inactive		
O=c1[nH]c2ccccc2n1CCN1CCN(c2cccc(C(F)(F)F)c2)CC1	inactive	inactive		inactive	inactive	inactive	inactive	inactive	inactive	inactive	inactive	inactive	inactive	inactive	-13.2	
COc1ccc2c(c1O[C@H]1CCNC1)CCC2		inactive		inactive	inactive	inactive	inactive	inactive	inactive	inactive	inactive	inactive	inactive	inactive	-7.28	-1.86
C=C1CCC2C(C)(C)CCCC2(C)C1CC/C(C)=C\CO (stereo not drawn)		inactive		inactive	inactive	inactive	inactive	inactive	inactive	inactive	inactive	inactive	inactive	inactive	1.75	3.55
CCOC(=O)N1CCC(N2CCC[C@@H](NC(=O)c3ccccc3C)C2)CC1		inactive		inactive	inactive	inactive	inactive	inactive	inactive	inactive	inactive	inactive	inactive	inactive	8.62	-6.33
C/C=C(\C)C(=O)OC1C=C(C)CC(OC(=O)c2ccc(O)cc2)C2C1(C)CCC2(O)C(C)C (stereo not drawn)		inactive		inactive	inactive [at 17.4 µM]	inactive	inactive	inactive	inactive	inactive	inactive	inactive	inactive	inactive	5.76	1.09
C=CC(=O)N1CC(N2CCN(C(=O)CNc3cc(C4CC4)c(Cl)cc3O)CC2)C1	inactive	inactive	inactive	inactive	inactive	inactive	inactive	inactive	inactive	inactive	inactive	inactive	inactive	inactive		
CCCNCCc1ccc(NS(=O)(=O)c2ccc(OC(F)(F)F)cc2)cc1		inactive		inactive	inactive	inactive	inactive	inactive	inactive	inactive	inactive	inactive	inactive	inactive	-2.39	-2.99
CC1OC(=O)C[C@@H]2C(C(=O)O)=CO[C@@H](O[C@H]3O[C@H](CO)[C@@H](O)[C@H](O)[C@H]3O)[C@H]12 (stereo partly drawn)		inactive	inactive	inactive	inactive	inactive	inactive	inactive	inactive	inactive	inactive	inactive	inactive	inactive		-4.73
NC(=O)c1cccc2[nH]c(-c3ccc(C4CCCN4)cc3F)nc12 (stereo not drawn)	inactive	inactive	inactive	inactive	inactive	inactive	17.8 µM (active)	10 µM (active)		15.8 µM (active)		12.6 µM (active)	11.2 µM (active)			
CNC(C)C(=O)NC(C(=O)N1CCCC1C(=O)Nc1snnc1-c1ccccc1)C1CCCCC1 (stereo not drawn)		inactive		inactive	inactive	inactive	inactive	inactive	inactive	inactive	inactive	inactive	inactive	inactive	3.39	0.759
CC1=C2C[C@@]3(C)C(CCC[C@@H]3C)C(O)C2OC1=O (stereo partly drawn)		inactive		inactive	inactive	inactive	inactive	inactive	inactive	inactive	inactive	inactive	inactive	inactive	5.15	2.27
CNCCCC1(c2ccccc2)OC(C)(C)c2ccccc21 (stereo not drawn)		inactive		inactive	inactive	inactive	inactive	inactive	inactive	inactive	inactive	inactive	inactive	inactive	-1.28	3.46
O=C(NCC1CCN(Cc2cccc(Cl)c2)CC1)[C@@H]1CCCN(c2ncnc3c2nc2n3CCCC2)C1		inactive		inactive	inactive	inactive	inactive	inactive	inactive	inactive	inactive	inactive	inactive	inactive	-6.02	4.3

— PubChem BioAssay (NCATS)
